Source: PubChem (National Center for Advancing Translational Sciences (NCATS))
DT40 TDP1 no CPT = qHTS for Inhibitors of human tyrosyl-DNA phosphodiesterase 1 (TDP1): qHTS in cells in absence of CPT; Potency, µM (titrated, usually from 46.2 µM), actives largely listed as inhibitors; 420,000 tested, 15% active; AID 686978, 2013; DT40 Tdp1-/- hTDP1 cells, no CPT, ATP luminescence, 48 h; also: nearly all actives have a fitted effect of over 55% in size
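Stably hTDP1-transfected Tdp1-null chicken DT40 cells were treated with library compounds minus camptothecin and grown for at least 48 hr at 37 °C, after which cellular ATP was quantified by luminescence.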
IL-1B inflam inh = qHTS for Inhibitors of Inflammasome Signaling: IL-1-beta AlphaLISA Primary Screen; THP-1 LPS/ATP IL-1B secretion, AlphaLISA, 16 h; active compounds read low; activity change, % at 57.5 µM; 360,000 tested, 4.7% active; in the data active = activity change below about -50%; inconclusive = mostly about -30% to -49%
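Secreted IL-1B measured by AlphaLISA bead assay after 16 h compound exposure of THP-1 cells; compounds (final up to 57.5 uM) added 1 h before LPS (250 ng/mL) and ATP (1.25 mM) stimulation; lower signal means less secretion.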
HT1080-NT tox = qHTS for induction of synthetic lethality in tumor cells producing 2HG: qHTS for the HT-1080-NT fibrosarcoma cell line. HT-1080-NT fibrosarcoma viability, CellTiter-Glo ATP luminescence, 48 h. Potency, µM (top dose mostly 46.1 µM), actives largely listed as cytotoxic. 360,000 tested, 1.6% active. AID 686970, 2013;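 also: NT is the 2HG producing partner of a matched IDH1 knockdown line; nearly all actives have a fitted effect of over 55% in size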
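HT-1080-NT fibrosarcoma cells (2HG-overproducing), 750 cells/well in RPMI with 5% FBS, dosed after 2 h and incubated 48 h at 37C. CellTiter-Glo luminescence normalized to DMSO and no-cell wells; concentration-response curves fitted and classed.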
TDP1 cell CPT = qHTS for Inhibitors of human tyrosyl-DNA phosphodiesterase 1 (TDP1): qHTS in cells in presence of CPT. AID 686979, 2013. 420,000 tested, 12% active. chicken DT40 Tdp1-/-;hTDP1 cells + 20 nM CPT, ATP luminescence, 48 h. Potency, µM (series often up to 46.2 µM), actives largely listed as inhibitors; also: nearly all actives have a fitted effect of over 55% in size
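Chicken DT40 Tdp1-/- cells complemented with human TDP1, 400 cells/well, exposed to compounds plus 20 nM camptothecin for at least 48 h at 37 C; viability read as ATP content by CellTiter-Glo luminescence.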
12-LOX inh = Primary qHTS assay for inhibitors of human arachidonate 12S-lipoxygenase (ALOX12): Round 2 | Polyunsaturated fatty acid lipoxygenase ALOX12 (Homo sapiens), P18054 | purified 12hLO, xylenol orange hydroperoxide absorbance | Potency, µM (doses to about 108 µM), most hits filed as inhibitors | 580,000 tested, 1.1% active | AID 1671190, 2021
Target sequence (P18054 whole entry, looked up): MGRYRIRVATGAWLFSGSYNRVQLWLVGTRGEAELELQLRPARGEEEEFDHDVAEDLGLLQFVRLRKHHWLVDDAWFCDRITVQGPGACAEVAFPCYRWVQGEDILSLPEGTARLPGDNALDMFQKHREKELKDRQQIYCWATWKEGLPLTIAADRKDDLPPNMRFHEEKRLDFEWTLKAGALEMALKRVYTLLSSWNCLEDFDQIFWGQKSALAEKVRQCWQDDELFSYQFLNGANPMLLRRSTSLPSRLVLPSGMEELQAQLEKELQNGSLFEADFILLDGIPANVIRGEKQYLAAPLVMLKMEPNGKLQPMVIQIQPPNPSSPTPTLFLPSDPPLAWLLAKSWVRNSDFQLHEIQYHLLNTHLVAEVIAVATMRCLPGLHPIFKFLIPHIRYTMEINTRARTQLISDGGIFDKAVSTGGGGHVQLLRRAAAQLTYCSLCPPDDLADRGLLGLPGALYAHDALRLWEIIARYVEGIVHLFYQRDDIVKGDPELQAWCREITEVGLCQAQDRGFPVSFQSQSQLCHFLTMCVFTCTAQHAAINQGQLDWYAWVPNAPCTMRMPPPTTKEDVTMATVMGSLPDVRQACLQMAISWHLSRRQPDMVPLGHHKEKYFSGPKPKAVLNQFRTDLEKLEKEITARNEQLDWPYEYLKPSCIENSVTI
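Purified human 12hLO (150 nM final) in 25 mM Hepes, 0.01% Triton X-100, pH 7.0 was preincubated 15 min at room temperature with compound. Then 40 uM arachidonic acid was added, 30 min. Hydroperoxide was read by Fe-XO absorbance ratio 573/405 nm.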
HT1080 IDH1KD tx = qHTS for induction of synthetic lethality in tumor cells producing 2HG: qHTS for the HT-1080-IDH1KD cell line; HT-1080 IDH1 knockdown viability, ATP luminescence, 48 h; Potency, µM (highest dose often 46.1 µM), hits mostly cytotoxic; 360,000 tested, 2% active; AID 686971, 2013
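Knockdown cells (IDH1KD HT-1080) received compounds 2 h after plating at 750 cells/well and were kept 48 h at 37 °C in 5% FBS RPMI. A CellTiter-Glo luminescence read gave % activity for curve fitting.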
Hits are given with their value; – = inactive; ? = inconclusive; · = no result given; [ ] = another dose, or the depositor's remark. The entries come from a sample that favours hits as a whole. Unless noted, calls follow the shape of the dose curve; as a rule, active = well fitted curve in the direction sought with a large enough effect; inconclusive = small, poorly fitted or top-dose-only effect, or another doubt; inactive = no such curve, though single readings can be large; an effect the other way counts as inactive or inconclusive.

SMILES	DT40 TDP1 no CPT	IL-1B inflam inh	HT1080-NT tox	TDP1 cell CPT	12-LOX inh	HT1080 IDH1KD tx
COc1cc2cc(CN(Cc3cccs3)C(=S)Nc3ccccc3)c(=O)[nH]c2cc1OC	21µM	–	–	?	–	–
CCOc1ccc(CCNC(=O)c2cc3c(-c4ccccc4F)nn(C)c3s2)cc1	?	·	·	–	–	·
C=CCOc1ccc2c(=O)c(Oc3cccc(C)c3)c(C(F)(F)F)oc2c1	·	·	·	·	–	·
CC1(c2ccc(Cl)cc2)NC(=O)N(CC(=O)NCc2ccc(F)cc2)C1=O (configuration not stated)	–	–	–	–	–	–
CC(NC(=O)Nc1ccc([N+](=O)[O-])cc1)C(c1cccs1)N1CCCC1 (configuration not stated)	–	–	–	–	–	–
Cc1ccc(-n2c(O)c(C=NC3CCS(=O)(=O)C3)c3ccccc3c2=O)c(C)c1 (configuration not stated)	?	·	–	20.6µM	–	–
COc1ccc([N+](=O)[O-])cc1NC(=O)CSc1nc(C)cc(C)n1	?	–	–	16µM	–	–
COC(=O)Cc1ccc(NC(=O)c2ccc(C(C)(C)C)cc2)cc1	?	-50.1	–	?	–	–
Cc1ccc(Nc2cc(C(=O)NCc3cccs3)c3ccccc3n2)c(C)c1	–	·	·	?	?	·
CC(=O)C1=C(O)CCCC1=NCc1nc2ccccc2[nH]1	?	–	–	–	–	–
c1ccc(CNc2nc(NCCOc3ccccc3)c3sccc3n2)cc1	16µM	·	?	23µM	?	?
O=C(COc1ccccc1)N1CCC2(CC1)SCC(=O)N2c1ccc(Cl)cc1	·	·	·	·	–	·
Cc1ccc(CSc2c(C)cnc3c2c(=O)n(C)c(=O)n3C)cc1	?	·	·	23.1µM	–	·
CCN(CC(=O)NC1CCCC1)C(C)c1ccc(C#N)cc1 (configuration not stated)	·	·	·	·	–	·
O=C(Cn1cc(SCc2cccc(F)c2)c2ccccc21)N1CCOCC1	?	·	·	?	–	·
CCCOc1c(Cl)cc(C(=O)NC(C)(C)C)cc1OCC	·	·	·	·	–	·
Cc1oc(-c2cccs2)nc1CN1CC[C@@](O)(c2ccccc2)[C@H]2CCCC[C@@H]21	?	-73.9	–	?	–	–
COc1ccc(S(=O)(=O)Nc2c(C)nn(C)c2C)cc1Br	?	–	–	–	–	–
O=C(Nc1ccc(F)cc1)c1ccc(CN2CC(=O)N3CCCCC3C2=O)cc1 (configuration not stated)	–	·	·	–	–	·
Cc1n[nH]c(C)c1CNC(=O)C1CCCN(C2CCN(C(=O)C3CC3)CC2)C1 (configuration not stated)	·	·	·	·	–	·
COCCNC(=O)c1cn(C(C)c2ccccc2F)nn1 (configuration not stated)	–	–	–	–	–	–
O=C(O)c1ccc(NC2(C(=O)O)CCCC2)cc1	–	–	–	–	14.1µM	–
COc1ccc(OC)c(CN2C(=O)c3ccccc3C2c2nnnn2-c2ccc3c(c2)OCCO3)c1 (configuration not stated)	5.8µM	–	?	6.51µM	–	?
O=C(CSc1n[nH]c(-c2cccs2)n1)NCCc1ccccc1	?	–	–	?	–	–
CN(Cc1cccc(F)c1)C(=O)c1ccc(S(=O)(=O)N2CCCCCC2)cc1	?	-66.1	–	?	–	–
SMILES	DT40 TDP1 no CPT	IL-1B inflam inh	HT1080-NT tox	TDP1 cell CPT	12-LOX inh	HT1080 IDH1KD tx
O=c1c([N+](=O)[O-])c(NCCN2CCCCCC2)c2ccccc2n1-c1ccccc1	–	–	–	–	–	–
Cc1ccnc(N(C(=O)Nc2ccccc2)C2=NCC(C)(C)S2)c1	–	–	–	–	–	–
Cc1cc(Nc2cccc(C(F)(F)F)c2)nc2ccc(NC(=O)c3ccc(N(C)C)cc3)cc12	4.61µM	·	·	5.17µM	–	·
Cc1nc(/C=C\C(=O)O)c2cc(C)oc2n1	–	-66.3	–	–	–	–
O=C(CCNc1ccccc1)c1cccc([N+](=O)[O-])c1	16µM	–	–	18µM	–	?
Cc1ccc(CN(C(=O)COc2ccc([N+](=O)[O-])cc2)c2ccccn2)cc1	16µM	·	·	?	–	·
CCOC(=O)C1=C[C@@H](c2ccccc2)N(S(=O)(=O)c2ccc(C)cc2)[C@H]1c1ccc(F)cc1	?	–	–	?	–	–
Cc1ccccc1C(=O)N1CCCC(CCC(=O)N2CCN(c3ccccn3)CC2)C1 (configuration not stated)	?	–	–	–	–	–
Cc1cc(C)c(Cn2c(C(O)c3ccccc3)nc3ccccc32)c(C)c1 (configuration not stated)	9.2µM	·	·	18µM	–	·
Cc1ccc(Cc2c(-c3ccc(Cl)cc3)nc3ccc(Br)cn23)cc1	25.9µM	–	–	16.4µM	?	–
Cc1ccccc1-c1noc(-c2ccc(NCc3cccnc3)c([N+](=O)[O-])c2)n1	2.3µM	·	·	4.1µM	–	·
O=[S+]([O-])(c1ccccc1)N1CC(N2CCc3ccccc32)C1	·	·	·	·	–[6.33 µM]	·
Cn1c(=O)cc(OCCCC(=O)Nc2cccc(Cl)c2)c2ccccc21	?	–	–	?	–	–
O=C1/C(=C\c2ccco2)SC(=S)N1c1ccccc1	?	–	–	–	?	–
CCOC(=O)c1nc(C)n(-c2cc(OC)c(Cl)cc2Cl)n1	–	-92	–	–	–	–
Cc1ccc(Cc2c(-c3ccco3)nc3ccc(Br)cn23)cc1	?	–	18.4µM	?	39.8µM	16.4µM
COc1ccc(-c2[nH]c(-c3ccc(O)cc3)nc2-c2ccccc2)cc1	?	·	·	14.6µM	?	·
CC(=O)O[C@]1(C(C)=O)CC[C@H]2[C@@H]3C=C(C)C4=CC(=O)CC[C@]4(C)[C@@H]3CC[C@@]21C	·	·	·	·	–	·
CC1=C/C(=N\NC(=S)NCc2ccccc2)CC1	1.3µM	–	–	1.5µM	–	–
COC(=O)CC/C(=N/Nc1ccc(Cl)c(Cl)c1)C(=O)OC	–	–	–	–	15.8µM	–
CCOC(=O)N1CCN(C(=O)CSC2=NS(=O)(=O)c3ccccc3N2)CC1	–	–	–	–	–	–
COc1ccccc1-c1ccc2ncnc(NCc3cccnc3)c2c1	6.5µM	·	·	8.2µM	?	·
